PubChem BioAssay AID651965 (National Center for Advancing Translational Sciences (NCATS), 2013)
Screen size: about 340,000 compounds; about 6,400 (1.9%) were called active. Roughly 4% stayed inconclusive and do not appear here. The call rests on the fitted dose curve; in most records, active means well fitted falling curve with a large enough effect; inconclusive means small, poorly fitted or top-dose-only effect; inactive means no such curve, though single readings can be large or run the other way. The sample as a whole holds a higher share of actives than the screen did.

target: ATP-dependent Clp protease proteolytic subunit (Bacillus subtilis (strain 168)) (UniProt P80244); experiment: qHTS Assay for Activators of ClpP; further: the source files actives as falling curves though it sought activators and does not explain the sign; nearly all actives have a fitted effect of over 65% in size; conditions: purified B. subtilis ClpP, FRET peptide cleavage, 20 min; series mostly up to 57.5 µM; activity change, negative = active: at the top concentration
Outline: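 Buffer: 100 mM Tris/HCl pH8, 100 mM KCl, 0.05% low protease BSA, 2.5% glycerol, 0.01% Tween-20. ClpP 10 microg/mL final; 20 min RT; delta FRET normalized to ADEP and DMSO controls.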
Potency means the concentration at half of the fitted maximal effect.

Activity change, negative = active, inactive:
Cc1cc(C)n2nc(C(=O)OCC(=O)N(CCC#N)c3ccc(F)cc3)nc2n1 -2.14%
CC(=O)c1ccc[n+](C(C)CCC(C)[n+]2cccc(C(C)=O)c2)c1 (configuration not stated) -0.892%
CCCCCCCCN1C(=O)[C@H](CC(=O)NCC23CC4CC(CC(C4)C2)C3)C[C@@]2(C(=O)OC)CCCCC=C12 -1.46%
CC1CCCN(C(=O)c2cc(-c3ccco3)nc3ccccc23)C1 (configuration not stated) 3.78%
CCOC(=O)CN1CCC(c2ccccc2)CC1 -2.84%
CCc1cccc(CC)c1NC(=S)Nc1ccc2cn[nH]c2c1 -18.4%
COc1ccccc1-c1sc2ccccc2c1C#CC1(O)CCCCC1 -0.0591%
CCOC(=O)[C@]12CCCC=C1N(Cc1cccc3ccccc13)C(=O)[C@H](CC(=O)NCC13CC4CC(CC(C4)C1)C3)C2 -3.53%
CCOC(=O)N1CCN(C(=O)C(=O)Nc2sc3c(c2C#N)CC(C)(C)OC3)CC1 -0.849%
Cc1nc2ccccc2nc1CC(O)(c1ccccc1)c1ccccc1 1.05%
O=C(Nc1cccc2ccccc12)NC1CC1 3.85%
CC1(Oc2cccc(F)c2)CCN(Cc2ccccc2OC(F)F)C1 (configuration not stated) 0.0673%
C=CCC[C@@H](CCCCC)OC(=O)/C=C/[C@@H](O)[C@H](O)C[C@H](O)CC=C -1.79%
Cc1cc(Cl)ccc1C(=O)C1CCCN(C(=O)c2ccc3c(c2)OCO3)C1 (configuration not stated) -3.31%
CCOCCC(=O)Nc1ccc2c(c1)c(=O)n(C)n2-c1ccc2ccccc2c1 -28.6%
Cc1ccc(S(=O)(=O)N2CCC(=O)N([C@H](COCc3ccccc3)C(C)C)CC2)cc1 1.87%
CCCCCc1c(-c2cccc(Br)c2)ncn1CCc1ccccc1OC -26.2%
CCOc1ccccc1Nc1ccc(C(=O)O)cc1[N+](=O)[O-] -0.992%
Cc1cccc(C(=O)Nc2ccccc2-c2nnn(CC(=O)Nc3ccc4c(c3)OCCO4)n2)c1 3.15%
Cc1c(NC(=O)C(C)(C)C)cccc1-c1nc2ccccc2s1 -1.86%
Cc1ccc(S(=O)(=O)N2CC3C(=O)C[C@@H](c4ccccc4Cl)N(S(=O)(=O)c4ccc(C)cc4)C3CC2c2ccccc2)cc1 (some centres not stated) 0.552%
COc1ccc2nc(SCc3ccccc3)nc(C)c2c1 0.798%
OCC1OC(n2cnc3c(N4CCCC4)ncnc32)C(O)C1O (configuration not stated) 0.893%
CCOC(=O)c1c(-c2ccccc2)oc2ccc(OCC(N)=O)cc12 4%
Cc1cccc(CN2CCN(C3CN(Cc4cn(Cc5ccccc5F)nn4)S(=O)(=O)C3)CC2)c1 (configuration not stated) -1.38%
CCCCN1C(=O)C(CC(=O)NCc2cccs2)CC(C(=O)N2CCCCCC2)=C1C (configuration not stated) 2.09%
Cc1cccc(CN2Cc3cccc4c3[C@H](C=CC4)CC2=S)c1 -3.52%
CNCCCOc1cc2nc(N3CCCN(C)CC3)nc(NC3CCN(C)CC3)c2cc1OC 4.09%
CCc1ccc(Oc2coc3cc(OC(=O)c4cc5ccccc5oc4=O)ccc3c2=O)cc1 -6.78%
C=C1C=C(C)n2ncc(C(=O)Nc3ccccc3O)c2N1 -5.9%
OC[C@@H]1CN(Cc2ccc(-c3ccccc3)cc2)C[C@H](n2cnc3c(NC4CCCC4)ncnc32)O1 -2.78%
CCC(O)CNc1nc(-n2nc(C)cc2C)nc2sc3c(c12)CC(C)(C)OC3 (configuration not stated) -5.09%
CCC(c1nnnn1-c1ccc2c(c1)OCCO2)N1CCN(c2ccc(C(F)(F)F)cn2)CC1 (configuration not stated) -0.91%
O=C(Nc1ccc2c(c1)OCCO2)C(C1CC1)N1CCC(Cc2ccccc2)CC1 (configuration not stated) -0.169%
CCN1C(=O)N[C@@H](c2ccccc2)C(C(=O)OC)=C1C -0.536%
Cc1cccc(NC(=O)COC(=O)c2ccccc2OCc2cccc(Br)c2)c1 -7.45%
CCCC(=O)Nc1cc(OCC)c(NC(=O)NC2CCCCC2)cc1OCC 0.317%
O=C(/C=C/c1ccc(Cl)cc1)Nc1ccc(S(=O)(=O)Nc2ncccn2)cc1 1.87%
CCOC(=O)c1ccn(S(=O)(=O)c2ccc(C)cc2)c1-c1ccccc1 -0.322%
O=S1(=O)CC(N2CCC(Cc3ccccc3)CC2)CN1Cc1ccccc1 (configuration not stated) -0.381%
COc1ccc(Cn2c(=O)[nH]c3cc(C(=O)N4CCN(C(=O)c5ccco5)CC4)ccc3c2=O)cc1 -8.08%
COC(=O)c1ccc2nc(-c3ccc(C)cc3)c(Cc3ccc(OC)cc3C)n2c1 5.5%
CC(C)C(=O)N1CCC2(CC1)Oc1ccc(F)cc1C(=O)C21CC(c2ccccc2)=NO1 (configuration not stated) -6.58%
O=C(C[n+]1ccncc1)c1ccc2c(c1)CCCC2 0.453%
COc1ccc(CCNC(=O)CSc2nnc3ccc(-c4ccncc4)nn23)cc1 -2.01%
COC(=O)[C@@]12C[C@@H](CC(=O)NCc3cccc(C(F)(F)F)c3)C(=O)N(Cc3ccco3)C1=CCC(C)(C)C2 1.62%
CCOC(=O)[C@]12CCCC=C1N(CCC1=CCCCC1)C(=O)[C@H](CC(=O)N1CCOCC1)C2 -2.91%
COc1cccc(CNC(=O)CSc2c3c(nc4cc(Cl)ccc24)CCCC3)c1 -1.55%
Cc1ccc(Cc2c(-c3ccc(Cl)cc3)nc3c4ccccc4ccn23)cc1 49.9%
OC[C@@H]1CN(Cc2cccs2)C[C@H](n2cnc3c(Nc4ccccc4)ncnc32)O1 -29.3%
Cc1ccc(N2CC(C(=O)Nc3ccc(N(C)C)cc3)CC2=O)cc1Cl (configuration not stated) 1.18%
CCCCCn1c(=O)[nH]c2cc(C(=O)NCCN(C)CCCC)ccc2c1=O -22.5%
Cc1ccc(O)c(/C=N/NC(=O)COc2ccc3c(C)cc(=O)oc3c2)c1 3.75%
Cc1ccc2nc(-c3ccccc3)c(CC3CCCCC3)n2c1 -17.3%
CCOC(=O)c1cc(=O)c2ccc(OCc3ccccc3)cc2o1 -0.5%
O=C(C1CC(=O)N(c2ccc(Br)cc2)C1)N1CCCC1 (configuration not stated) 0.55%
CC(C)(C)NC(=O)C(CCc1ccccc1)n1c(=O)c(-c2ccccc2)nc2ccccc21 (configuration not stated) -29.6%
CCCS(=O)(=O)NC(=O)C1(C)CCCN(C(=O)c2ccnc(Cl)c2)C1 (configuration not stated) 0.891%
CCOC(=O)C1=CC[C@@H](c2ccncc2)N(S(=O)(=O)c2ccc(C)cc2)C1 0.521%
COc1cc(CNc2ncnc3c2ncn3[C@H]2CN(Cc3cccs3)C[C@@H](CO)O2)cc(OC)c1OC -1.33%
O=C(NCc1ccc(Cl)cc1)c1cc(=O)nc2sc(-c3ccccc3)nn12 -10.5%
Cc1ccc(NC(=S)N(CCN(C)C)Cc2cccs2)cc1C 0.917%
COc1cccc(OCc2cc(/C=N/NC(=O)c3nc(Cl)c(Cl)c(N)c3Cl)ccc2OC)c1 -23.6%
Cc1cccnc1C(NC(=O)C1CCN(Cc2ccc(Cl)c(Cl)c2)CC1)c1ccc(Cl)cc1 (configuration not stated) 0.951%
CCc1ccc(OC2(C)CCN(CCOc3ccc(C)cc3)C2)cc1 (configuration not stated) -0.766%
Cc1cccc(C)c1NC(=O)C(c1cccc(F)c1)N1CCN(C)CC1 (configuration not stated) -0.808%
COc1ccc(CCNC(=O)c2nn(C)c3c2CSc2ccccc2-3)cc1OC -0.894%
CC(C)(C)OC(=O)c1c(N)n(CCCN2CCCC2=O)c2nc3ccccc3nc12 38.4%
COc1cccc(CNC(=O)c2ccc3c(c2)sc2nc(-c4cccc(OC)c4)cn23)c1 4.44%
COC(=O)Cn1c2ccc(C)cc2c2nc(C)sc21 0.6%
COc1ccc(/C=C/c2ccnc3ccccc23)cc1OC -11.4%
C[N+](C)(C)CCNC(=O)c1c[nH]c2ccccc12 3.16%
COc1ccccc1CNC(=O)c1ccc(NC(=O)N2CC(C)Sc3ccccc32)cc1 (configuration not stated) -7.1%
CN1C(=O)c2ccc(C(=O)Nc3ccc(Br)cn3)cc2C1=O -1.62%
CC(C)(C)Cc1c(C2CCCCC2)nc2ccc(Br)cn12 -1.44%
O=C1O/C(=C\c2ccc(O)cc2)C(O)=C1c1ccc(O)cc1 -2.31%
Cc1nn(CC(=O)NCCc2ccccc2)c(=O)c2cc3occc3n12 -3.03%
c1ccc(Cc2c(-c3ccco3)nc3c4ccccc4ccn23)cc1 4.55%
Cc1nn(-c2ncc(C(F)(F)F)cc2Cl)c(=O)n1-c1ccccc1 -3.4%
O=C(O)c1ccccc1-c1ccccc1C(=O)NCCc1ccccc1 0.88%

Potency, inactive:
COc1ccccc1C(=O)Nc1ccc(NC(=O)c2ccco2)c(C)c1

Potency, active:
COc1ccc2c(c1OC)C(=O)N(c1ncn[nH]1)C2 28.2 µM
CC1=CC(C)(C)Nc2ccc(OC(=O)C(Cc3ccccc3)N3C(=O)C4CCCCC4C3=O)cc21 (configuration not stated) 31.6 µM
COc1ccc2[nH]c3c(=O)n(Cc4ccco4)cnc3c2c1 25.1 µM
COCCNC(=O)CSc1nc(-c2ccccc2)[nH]c1-c1ccc(C)cc1 31.6 µM
COC(=O)c1c(NC(=O)c2cccs2)sc2c1CCCC2 35.5 µM
COc1ccc(CCNc2cc(C)nc3c(-c4ccc(Cl)cc4)c(C)nn23)cc1OC 28.2 µM
c1ccc(-n2nc3ccccc3n2)cc1 25.1 µM
Cc1nn(-c2ccccn2)c2c1C(c1ccncc1)C1=C(CC(C)(C)CC1=O)N2 (configuration not stated) 31.6 µM
O=C(O)c1cnn2c(C(F)(F)F)cc(-c3ccccc3)nc12 0.631 µM
COCCNC(=S)N1CCC(NC(=O)C23CC4CC(CC(C4)C2)C3)CC1 28.2 µM
CCOC(=O)c1sc(C)c2c1NC(C)(c1cccc3ccccc13)NC2=O (configuration not stated) 28.2 µM
CCCN(CCC)CCNC(=O)c1ccc2c(c1)NC(=O)C(CS(=O)(=O)Cc1cccc(Br)c1)N2 (configuration not stated) 2.82 µM
COC(=O)c1c(C)c(C)nc(N)c1C#N 8.91 µM
CSc1ccc(-c2c(C#N)c(N)nc3c2c(C)nn3-c2ccccc2)cc1 22.4 µM
COc1ccc2c(c1)C(=O)Nc1cc(Cl)ccc1N2 28.2 µM
COCCCn1c(CCC(=O)O)ccc1-c1ccc(F)cc1 31.6 µM
O=C(CSC1=Nc2ccccc2C2=NC(c3ccccc3)C(=O)N12)NCC1CCCO1 (configuration not stated) 17.8 µM
O=C(Nc1ccn(Cc2ccccc2)n1)c1n[nH]c([N+](=O)[O-])c1Cl 22.4 µM
CC(C)C(=O)Nc1ccc2oc(=O)ccc2c1 35.5 µM
O=C(Nc1ccc2oc(-c3ccc4ccccc4c3)nc2c1)c1cccs1 3.55 µM
O=C(NCc1ccc(F)cc1)c1ccc2nc(N3CCCCC3)sc2c1 35.5 µM
